The full ranking holds about 2,900 compounds; the median of “NF-kB SEAP reporter activity, fold change vs agonist alone” is about 0.99, and the highest 2% start at about 2.6. Only a selection was taken, and the highest values are over-represented in it overall.
Columns and labels:
RAW-Dual [1] = assay: NF-kB SEAP reporter activity, fold change vs agonist alone; cytotoxicity flag (confluency mask): cytotoxic (confluency <70% of control); higher = enhanced NF-kB activity
How it was run: (§1)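 RAW-Dual macrophages (50,000 cells/well in DMEM, 384-well plates) received 50 nL of library stock by pin tool, then a PRR agonist 1 h later, and were kept at 37 °C, 5% CO2. After 20 hours, supernatant was read for IRF by QuantiLuc luminescence and for NF-κB by QuantiBlue absorbance at 620 nm. Reporter activity is fold change over agonist-alone wells. Cytotoxic wells had IncuCyte confluency below 70% of agonist controls in both mask sets.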

RAW-Dual [2] = assay: NF-kB SEAP reporter activity, fold change vs agonist alone; cytotoxicity flag (confluency mask): not cytotoxic; higher = enhanced NF-kB activity
How it was run: as §1

RAW-Dual [3] = assay: NF-kB SEAP reporter activity, fold change vs agonist alone; higher = enhanced NF-kB activity; settings: library stock concentration (final ~1000-fold dilution): 10 mM
How it was run: as §1

[4] = agonist: ODN 1826 (TLR9) 0.5 ug/mL
[5] = agonist: Pam2CSK4 (TLR2/6) 0.1 ug/mL
[6] = agonist: Pam3CSK4 (TLR2/1) 0.1 ug/mL
[7] = cytotoxicity flag (confluency mask): cytotoxic (confluency <70% of control), agonist: Imiquimod (TLR7) […]
[8] = cytotoxicity flag (confluency mask): cytotoxic (confluency <70% of control), agonist: MPLA (TLR4) […]
[9] = cytotoxicity flag (confluency mask): not cytotoxic, agonist: Imiquimod (TLR7) […]
[10] = cytotoxicity flag (confluency mask): not cytotoxic, agonist: MPLA (TLR4) […]

SMILES: O=C(Nc1ccc([N+](=O)[O-])cc1O)Nc1ccccc1Br (library stock concentration (final ~1000-fold dilution): 10 mM)
- NF-kB SEAP reporter activity (RAW-Dual [1]; agonist: LPS (TLR4) 0.1 ug/mL): 2.98
- NF-kB SEAP reporter activity (RAW-Dual [1]; [4]): 2.14
- NF-kB SEAP reporter activity (RAW-Dual [1]; [5]): 0.989
- NF-kB SEAP reporter activity (RAW-Dual [1]; [6]): 1.7

SMILES: CS(=O)(=O)Nc1ccc([N+](=O)[O-])cc1Oc1ccccc1 (library stock concentration (final ~1000-fold dilution): 10 mM)
- NF-kB SEAP reporter activity (RAW-Dual [2]; agonist: LPS (TLR4) 0.1 ug/mL): 1.05
- NF-kB SEAP reporter activity (RAW-Dual [2]; [4]): 0.993
- NF-kB SEAP reporter activity (RAW-Dual [2]; [5]): 0.937
- NF-kB SEAP reporter activity (RAW-Dual [2]; [6]): 0.873

SMILES: O=C(Nc1ccccc1)c1cc([N+](=O)[O-])ccc1Cl (library stock concentration (final ~1000-fold dilution): 10 mM)
- NF-kB SEAP reporter activity (RAW-Dual [2]; agonist: LPS (TLR4) 0.1 ug/mL): 0.722
- NF-kB SEAP reporter activity (RAW-Dual [2]; [4]): 0.873
- NF-kB SEAP reporter activity (RAW-Dual [2]; [5]): 0.881
- NF-kB SEAP reporter activity (RAW-Dual [2]; [6]): 0.836

SMILES: O=C(Nc1ccc([N+](=O)[O-])cc1O)Nc1ccccc1Br
- NF-kB SEAP reporter activity (RAW-Dual [3]; [7]): 1.47
- NF-kB SEAP reporter activity (RAW-Dual [3]; [8]): 1.48

SMILES: CS(=O)(=O)Nc1ccc([N+](=O)[O-])cc1Oc1ccccc1
- NF-kB SEAP reporter activity (RAW-Dual [3]; [9]): 0.516
- NF-kB SEAP reporter activity (RAW-Dual [3]; [10]): 1.08

SMILES: O=C(Nc1ccccc1)c1cc([N+](=O)[O-])ccc1Cl
- NF-kB SEAP reporter activity (RAW-Dual [3]; [9]): 1.37
- NF-kB SEAP reporter activity (RAW-Dual [3]; [10]): 0.89

SMILES: FC(F)F.N=C(N)NCCCC1NC(=O)C(CCCCN)NC(=O)C(Cc2ccc(O)cc2)NC(=O)C(CC(=O)O)NC(=O)CNC1=O.O=C(O)C(F)(F)F.O=CO (stereo not given)
- NF-kB SEAP reporter activity (RAW-Dual [3]; [9]): 0.972
- NF-kB SEAP reporter activity (RAW-Dual [3]; [10]): 1.04

SMILES: FC(F)F.N=C(N)NCCCC1NC(=O)C(CCCCN)NC(=O)C(Cc2ccc(O)cc2)NC(=O)C(CC(=O)O)NC(=O)CNC1=O.O=C(O)C(F)(F)F.O=CO (stereo not given) (library stock concentration (final ~1000-fold dilution): 10 mM)
- NF-kB SEAP reporter activity (RAW-Dual [2]; agonist: LPS (TLR4) 0.1 ug/mL): 1.23
- NF-kB SEAP reporter activity (RAW-Dual [2]; [4]): 0.997
- NF-kB SEAP reporter activity (RAW-Dual [2]; [5]): 1.14
- NF-kB SEAP reporter activity (RAW-Dual [2]; [6]): 0.899

SMILES: COc1cc(-c2cc(-c3ccc(N4CCNCC4)cc3)cnc2C)cc(OC)c1OC (library stock concentration (final ~1000-fold dilution): 10 mM)
- NF-kB SEAP reporter activity (RAW-Dual [2]; agonist: LPS (TLR4) 0.1 ug/mL): 3.37
- NF-kB SEAP reporter activity (RAW-Dual [2]; [4]): 0.202
- NF-kB SEAP reporter activity (RAW-Dual [2]; [5]): 1.29
- NF-kB SEAP reporter activity (RAW-Dual [2]; [6]): 1.57

SMILES: COc1cc(-c2cc(-c3ccc(N4CCNCC4)cc3)cnc2C)cc(OC)c1OC
- NF-kB SEAP reporter activity (RAW-Dual [3]; [9]): 1.28
- NF-kB SEAP reporter activity (RAW-Dual [3]; [10]): 1.94

SMILES: c1cc(-c2cnn3cc(-c4ccc(N5CCNCC5)cc4)cnc23)c2cccnc2c1 (library stock concentration (final ~1000-fold dilution): 10 mM)
- NF-kB SEAP reporter activity (RAW-Dual [1]; agonist: LPS (TLR4) 0.1 ug/mL): 0.202
- NF-kB SEAP reporter activity (RAW-Dual [1]; [4]): 0.193
- NF-kB SEAP reporter activity (RAW-Dual [1]; [5]): 0.0775
- NF-kB SEAP reporter activity (RAW-Dual [1]; [6]): 0.149

SMILES: c1cc(-c2cnn3cc(-c4ccc(N5CCNCC5)cc4)cnc23)c2cccnc2c1
- NF-kB SEAP reporter activity (RAW-Dual [3]; [7]): 0.258
- NF-kB SEAP reporter activity (RAW-Dual [3]; [8]): 0.269

SMILES: COc1cc(-c2cc(-c3cccc(O)c3)cnc2N)cc(OC)c1OC (library stock concentration (final ~1000-fold dilution): 10 mM)
- NF-kB SEAP reporter activity (RAW-Dual [2]; agonist: LPS (TLR4) 0.1 ug/mL): 1.87
- NF-kB SEAP reporter activity (RAW-Dual [2]; [4]): 1.54
- NF-kB SEAP reporter activity (RAW-Dual [2]; [5]): 1.09
- NF-kB SEAP reporter activity (RAW-Dual [2]; [6]): 1.39

SMILES: COc1cc(-c2cc(-c3cccc(O)c3)cnc2N)cc(OC)c1OC
- NF-kB SEAP reporter activity (RAW-Dual [3]; [9]): 1.24
- NF-kB SEAP reporter activity (RAW-Dual [3]; [10]): 1.77

SMILES: C[C@@H]1O[C@@H](O[C@H]2[C@H](OC(=O)[C@]34CCC(C)(C)C[C@H]3C3=CC[C@@H]5[C@@]6(C)C[C@H](O)[C@H](O[C@@H]7O[C@H](CO)[C@@H](O)[C@H](O)[C@H]7O)[C@@](C)(CO)[C@@H]6CC[C@@]5(C)[C@]3(C)CC4)O[C@H](CO)[C@@H](O)[C@@H]2O)[C@H](O)[C@H](O)[C@H]1O[C@@H]1OC[C@@H](O)[C@H](O)[C@H]1O
- NF-kB SEAP reporter activity (RAW-Dual [3]; [9]): 0.83
- NF-kB SEAP reporter activity (RAW-Dual [3]; [10]): 1.01

SMILES: C[C@@H]1O[C@@H](O[C@H]2[C@H](OC(=O)[C@]34CCC(C)(C)C[C@H]3C3=CC[C@@H]5[C@@]6(C)C[C@H](O)[C@H](O[C@@H]7O[C@H](CO)[C@@H](O)[C@H](O)[C@H]7O)[C@@](C)(CO)[C@@H]6CC[C@@]5(C)[C@]3(C)CC4)O[C@H](CO)[C@@H](O)[C@@H]2O)[C@H](O)[C@H](O)[C@H]1O[C@@H]1OC[C@@H](O)[C@H](O)[C@H]1O (library stock concentration (final ~1000-fold dilution): 10 mM)
- NF-kB SEAP reporter activity (RAW-Dual [2]; agonist: LPS (TLR4) 0.1 ug/mL): 1.11
- NF-kB SEAP reporter activity (RAW-Dual [2]; [4]): 0.984
- NF-kB SEAP reporter activity (RAW-Dual [2]; [5]): 1.04
- NF-kB SEAP reporter activity (RAW-Dual [2]; [6]): 1.19

SMILES: CN(C)C(CCOc1cccc2ccccc12)c1ccccc1.Cl (stereo not given)
- NF-kB SEAP reporter activity (RAW-Dual [3]; [7]): 1.61
- NF-kB SEAP reporter activity (RAW-Dual [3]; [8]): 0.958

SMILES: CN(C)C(CCOc1cccc2ccccc12)c1ccccc1.Cl (stereo not given) (library stock concentration (final ~1000-fold dilution): 10 mM)
- NF-kB SEAP reporter activity (RAW-Dual [1]; agonist: LPS (TLR4) 0.1 ug/mL): 1.05
- NF-kB SEAP reporter activity (RAW-Dual [1]; [4]): 0.655
- NF-kB SEAP reporter activity (RAW-Dual [1]; [5]): 0.546
- NF-kB SEAP reporter activity (RAW-Dual [1]; [6]): 0.65

SMILES: CCCSc1nc(NC2CC2c2ccc(F)c(F)c2)c2nnn(C3CC(OCCO)C(O)C3O)c2n1 (stereo not given)
- NF-kB SEAP reporter activity (RAW-Dual [3]; [7]): 1.05
- NF-kB SEAP reporter activity (RAW-Dual [3]; [8]): 0.94

SMILES: CCCSc1nc(NC2CC2c2ccc(F)c(F)c2)c2nnn(C3CC(OCCO)C(O)C3O)c2n1 (stereo not given) (library stock concentration (final ~1000-fold dilution): 10 mM)
- NF-kB SEAP reporter activity (RAW-Dual [1]; agonist: LPS (TLR4) 0.1 ug/mL): 1.04
- NF-kB SEAP reporter activity (RAW-Dual [1]; [4]): 0.615
- NF-kB SEAP reporter activity (RAW-Dual [1]; [5]): 0.51
- NF-kB SEAP reporter activity (RAW-Dual [1]; [6]): 0.332

SMILES: Cl.Cl.O=C(O)c1ccc(CN2CCC(CNC3CC3c3ccccc3)CC2)cc1 (stereo not given)
- NF-kB SEAP reporter activity (RAW-Dual [3]; [9]): 1.01
- NF-kB SEAP reporter activity (RAW-Dual [3]; [10]): 1.05

SMILES: Cl.Cl.O=C(O)c1ccc(CN2CCC(CNC3CC3c3ccccc3)CC2)cc1 (stereo not given) (library stock concentration (final ~1000-fold dilution): 10 mM)
- NF-kB SEAP reporter activity (RAW-Dual [2]; agonist: LPS (TLR4) 0.1 ug/mL): 1.01
- NF-kB SEAP reporter activity (RAW-Dual [2]; [4]): 1.22
- NF-kB SEAP reporter activity (RAW-Dual [2]; [5]): 0.875
- NF-kB SEAP reporter activity (RAW-Dual [2]; [6]): 0.786

SMILES: COc1cc(Nc2nc3ccccc3nc2NS(=O)(=O)c2ccc(NC(=O)c3ccc(C)c(OC)c3)cc2)cc(OC)c1 (library stock concentration (final ~1000-fold dilution): 10 mM)
- NF-kB SEAP reporter activity (RAW-Dual [2]; agonist: LPS (TLR4) 0.1 ug/mL): 2.08
- NF-kB SEAP reporter activity (RAW-Dual [2]; [4]): 1.04
- NF-kB SEAP reporter activity (RAW-Dual [2]; [5]): 0.51
- NF-kB SEAP reporter activity (RAW-Dual [2]; [6]): 0.561

Source: the supplement of paper PMC10037445
